In the supplement of paper PMC10338343:
± gives the standard deviation.

test system: MILI (PIWIL2) piRISC loaded with L1MC piRNA (26 nt); experiment: pre-steady-state target cleavage rate (min^-1); guide: L1MC piRNA 5'p-UAACUAAAUACUAUGCAAGCUGUAGG; MIWI and MILI are mouse PIWI proteins and EfPiwi is from a freshwater sponge; tags in brackets are library labels; higher = faster piRNA-guided slicing of the target; settings: auxiliary factor: 500 nM mouse GTSF1
Summary of the method: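 A transcribed, DNA-blocked target RNA library (0.1 nM) and 1 nM active affinity-purified piRISC bearing one synthetic guide were incubated in HEPES–potassium acetate buffer at 33 °C for 0–8 or 0–960 min, either with or without 500 nM GTSF1 partner protein. Uncleaved targets were sequenced, normalised to depth and to weakly complementary targets, and pooled over three trials, with k3 capped at 0.0001 min^-1. The pre-steady-state cleavage rate was derived with a burst-and-steady-state fit.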

Sequence	pre-steady-state target cleavage rate
UCCUGGUACACCUUGCAUAGUAUUUACAAA	0.046 ± 0.018
UCCUGGAUCAGCAAGCAUAGUAUUUAGAAA	0.101 ± 0.013
UCCUGCUACUCGUUGCAUAGUAUUUACAAA	0.0703 ± 0.016
UCCUGGAUGUGCUUGCAUAGUAUAUUGUUA	0.0146 ± 0.0062
UCCUGCUACAGCUUGCAUACAUUUUAGUUA	0.0121 ± 0.0061
UCCUGGAUGAGGAAGCAUAGUAUUUAGUAA	0.0509 ± 0.013
UCCUGGAACAGCUUGCAUAGUAUUUUCUAA	0.0162 ± 0.0068
UCCUGGUACACGAUGCAUAGUAUUUACAAA	0.00826 ± 0.0057
UCCUGGUACAGCUUGCUUAGUAUUUACUUA	0.191 ± 0.038
UCCUGGAUGUCGAACGUAUGUAUUUAUUUA	< 0.0001
UCCUGGAUGUGCUUGCAUAGUAUUUCAGUUA	0.0278 ± 0.01
UCCUGGUACAGCUUGCAUAGUUAAUAGAAA	0.00845 ± 0.0048
UCCUGGUACAGCUUGCAAAGAAUUUAGUUA	0.00951 ± 0.0059
UCCUGGAUCAGCUAGCAUAGUAUUUUCAAA	0.0498 ± 0.013
UCCUGGAUGUGCUUGCAUAGUAUUUUCAAA	0.00462 ± 0.0044
UCCUGGAUCAGCUUGCUAUGUAUUUAGUAA	0.00621 ± 0.0032
UCCUGGAUGUCGUUGCAUAGUUUUUAGUAA	0.00481 ± 0.004
UCCUGGAACAGGAAGCAUAGUAUUUAGAAA	0.049 ± 0.011
UCCUGGAUGUCGUUGUCAUAGUAUUUAGUUA	0.00743 ± 0.0049
UCCUGGAUCAGCUUGCAUAGUAAAUUCAAA	0.0136 ± 0.0055

Sequence	pre-steady-state target cleavage rate
UCCUGGAUGUCCUUGCAUAGUAUUAUGUUA	0.00972 ± 0.0046
UCCUCCUACACGAUGCAUAGUAUUUUCAAA	0.0649 ± 0.017
UCCUGGAUGUGGUUGCAUAGUAUUUAGAUA	0.0485 ± 0.021
UCCUGGAUCACCUUGCAUAGUAUAUAGUUA	0.227 ± 0.041
UCCUGGAUCAGCAACCAUAGUAUUUAGUUA	0.116 ± 0.013
UCCUGGAACAGCAAGCAUAGUAUUUACAAA	0.148 ± 0.034
UCCUGGAUGAGCUUGCAUAGUAAUUACUUA	0.00616 ± 0.004
UCCUGGAUGUCCUUGCAUAGUAUUUACUUA	0.0499 ± 0.013
UCCUGGAACAGCUUGCUAAGUAUUUAGAAA	0.0282 ± 0.01
UCCUGGUACAGCUUGCAUAGGAUUUAGUUA	0.00737 ± 0.0052
UCCUGGAUCAGCUUGCAUAGAAUUUACUUA	0.021 ± 0.0075
UCCUGGAUGUCGUAGCUUAGUAUUUAGUUA	0.0118 ± 0.0046
UCCUGGAACACGUUGCAUAGUAUUUUCAAA	0.0973 ± 0.026
UCCUGGAUGAGCUUGCAUAGUAUUAACAAA	0.00849 ± 0.0045
UCCUGGAACAGCUUGCUAAGUAUUUAGUAA	0.0296 ± 0.01
UCCUGGAUCAGCUAGCAUAGUAUUUACAAA	0.127 ± 0.023
UCCUGGAUGUCGAUGCAUAGUAUAAUGUUA	0.031 ± 0.012
UCCUGGAUGUCCUACCAUAGUAUUUAGUAA	0.021 ± 0.0077
UCCUGGAUCAGCUUGCAUAGUAUAUAGAAA	0.115 ± 0.03
